RTF Ca sens act: cardiac RTF calcium sensitization; IANBD-labeled TnC RTF fluorescence at EC20 calcium; 0% EC20 calcium, 100% full calcium; activation, % at 7.2 µM; P19429+P45379; hit rate 0.24% among 340,000; AID 493008;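 active = activation above the mean over all tested compounds plus 3 SD, cut at about 30% in these data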;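 note: rise in fluorescence read as greater calcium sensitivity of cardiac thin filaments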
RTF Ca sens inh: cardiac RTF calcium desensitization. inhibition, % at 7.15 µM. hit rate 0.12% among 340,000. IANBD-labeled cardiac RTF, Ca2+ fluorescence. P19429+P45379. AID 493244;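 active = inhibition above the mean inhibition of all tested compounds plus 3 SD, cut at about 17% in these data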;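 note: assay run at fixed EC70 calcium of 1.6 mM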
ANO1 activ: activators or potentiators of mouse TMEM16A chloride channel. Q8BHY3. B-score at 10 µM. AID 623877. HEK293 TMEM16A/YFP-H148Q/I152L, iodide quench fluorescence; hits give low values. hit rate 0.3% among 340,000;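 active = fluorescence-ratio B-score plate-corrected deviation score at least 3 library SD below zero, with starting fluorescence score within 5 deviations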;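 note: channel opened by trigger with iodide after compound preincubation; score built on the fluorescence ratio of max minus min over baseline; more negative score means more quench and so TMEM16A activation or potentiation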
CRFBP-R2 agonist: CRF-BP/CRF-R2 complex agonism; AID 588473; activation, % at 13.2 µM; HEK293 CRF-R2/CRF-BP, calcium dye fluorescence (FLIPR); percent of saturating CRF peptide response; hit rate 0.46% among 350,000;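 active = activation of at least 50%, plus an integration ratio under a set limit after plate pattern correction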
ANO1 block: mouse TMEM16A channel inhibition, primary screen; Q8BHY3; HEK293 TMEM16A/YFP iodide influx fluorescence, ionomycin; normalized B-score (activity score, 25-100; higher = stronger inhibition) at 10 µM; hit rate 1.2% among 310,000;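 active = ratio plate-corrected score three or more library SD toward inhibition, starting fluorescence score within five deviations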;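 note: score derived from kinetic fluorescence span divided by baseline fluorescence per well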
CRFBP-R2 block: antagonists of CRF-binding protein/CRF-R2 receptor complex | HEK293 CRF-R2/CRF-BP, CRF-induced calcium fluorescence | inhibition, % at 11.8 µM | hit rate 0.59% among 350,000;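 active = inhibition of the ligand-induced calcium signal above about 50% at the single tested concentration, limit read from the data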
Large screens that a line does not name were inactive. This is a sample that favours compounds with a hit; in the whole collection about 2.4% have one here.

O=S(=O)(Nc1cccnc1Cl)c1ccc(-c2ccccc2)cc1	none
COc1ccc(N2C(=O)CSC2c2ccc([N+](=O)[O-])cc2)cc1 (stereo not drawn)	CRFBP-R2 block 83
Cc1ccc2cccc(S(=O)(=O)N3CCCc4ccccc43)c2n1	CRFBP-R2 agonist 87.5
O=c1ccc2cc3c([nH]c4ccc(Br)cc43)oc-2c1O	RTF Ca sens inh 24 (no result: CRFBP-R2 agonist, CRFBP-R2 block)
Cc1cc(/C=C2\SC(=S)N(Cc3ccco3)C2=O)c(C)n1-c1ccccc1	none
O=C(Cn1nc(Cl)nc1Cl)c1ccccc1	none
C/C(=N/NC(=O)CNC(=O)c1ccncc1)c1ccco1	none (no result: RTF Ca sens act, RTF Ca sens inh)
CCOC(=O)c1sc(NC(=O)CSc2n[nH]c(-c3ccncc3)n2)c(C#N)c1C	CRFBP-R2 block 70
Cc1cc(C)nc(/N=C(\N)Nc2ccc(CC(=O)OC(C)C)cc2)n1	CRFBP-R2 agonist 101
CS(=O)(=O)c1ccc(C(=O)OCC(=O)c2ccc(Cl)s2)cc1	none
Cc1ccc(C)c(NC(=O)CCN2CCN(c3ccccc3F)CC2)c1	none
CC(=O)c1sc2nc(-c3cccs3)cc(C(F)(F)F)c2c1N	CRFBP-R2 agonist 113.2
Cc1ccc(NC(=O)CC2SC(=O)N(c3ccccc3)C2=O)cc1 (stereo not drawn)	CRFBP-R2 block 89.2
Cc1ccsc1C(=O)OCC(=O)N1C(C)CCCC1C (stereo not drawn)	none (no result: ANO1 block)
COc1ccc(/C=C2\SC(=O)N(CCC(=O)N3CCN(C)CC3)C2=O)cc1	RTF Ca sens act 54
COc1cc(/C=C2\CCCc3c2nc2ccccc2c3C(=O)O)cc(Br)c1O	none
COc1ccccc1NC(=O)CSc1nnnn1-c1ccccc1OC	none
O=C1ON=C(c2ccccc2)/C1=C/c1ccc(O)c(O)c1	none
COc1ccccc1CCN=C(N)NS(=O)(=O)c1ccccc1F	none
Cc1ccc(CNCCCSc2nc(C)cc(C)n2)cc1	none
Cc1cc(C)cc(NC(=O)Cc2ccc(NC3=NC4CS(=O)(=O)CC4S3)cc2)c1 (stereo not drawn)	none
O=C1/C(=C\c2cc(Cl)c(O)c(Cl)c2)SC(=S)N1Cc1ccccc1	RTF Ca sens act 525, CRFBP-R2 agonist 187
NC(=S)N/N=C/c1ccccc1OC(=O)/C=C/c1ccccc1	CRFBP-R2 block 124
COc1ccccc1C(=O)N/C(=N/c1nc(C)cc(C)n1)Nc1ccccc1	none
Cc1ccc(S(=O)(=O)N2CCCc3ccccc32)cc1	none (no result: RTF Ca sens act, RTF Ca sens inh, ANO1 activ, ANO1 block)
Cc1cccc(NC(=S)N(CCc2ccncc2)C(C)C)c1C	none
CC(=O)N1c2c(cc(Br)cc2S(=O)(=O)N2CCN(c3ccccc3F)CC2)CC1C (stereo not drawn)	ANO1 block 25
COn1c2c(c3c4no[n+]([O-])c4ccc31)CCCC2	none
COc1ccc(Cl)cc1Nc1nc(NCCO)nc(N2CCCCC2)n1	CRFBP-R2 block 51
CC(=O)c1ccccc1NC(=O)Cn1c(=O)cnc2ccccc21	CRFBP-R2 block 72
COc1ccc(C(=O)Nc2ccc(C3CC3(Cl)Cl)cc2)cc1 (stereo not drawn)	CRFBP-R2 block 75
Cc1ccnc(NC(=O)C2CCN(S(=O)(=O)c3ccc4c(c3)CC(C)N4C(=O)C3CCC3)CC2)c1 (stereo not drawn)	ANO1 block 25
CS(=O)(=O)c1ccc(C(=O)OCC(=O)Nc2cccc(S(=O)(=O)N3CCCC3)c2)cc1	none
NC(=O)c1sc2nc3c(c(-c4ccco4)c2c1N)CCC3	none
Nc1ncnc(N)c1NC(=O)c1cc(Cl)c(OCc2ccccc2)c(Cl)c1	none (no result: RTF Ca sens act, RTF Ca sens inh, ANO1 activ, ANO1 block)
Cc1ccc(NC(=O)Cn2nnc3ccccc3c2=O)cc1	none
C/C=C(\C)CN1CCCC(N(C)CCc2ccc(OC)c(OC)c2)C1 (stereo not drawn)	none
Cc1n[nH]c(C)c1S(=O)(=O)Nc1ccc2c(c1)OCCO2	none
O=C(c1ccc(=O)[nH]n1)N1CCN(S(=O)(=O)c2cccc(F)c2)CC1	none (no result: ANO1 block)
CC1(C)CC(=O)C(C(c2ccncc2)C2C(=O)CC(C)(C)CC2=O)C(=O)C1	ANO1 activ -14
COc1ccc(N2C(=O)C3CCCN3C2c2ccc(C)o2)cc1Cl (stereo not drawn)	ANO1 block 25
COCCCC1CCN(C(=O)c2cc(COc3cc(C)ccc3C)on2)CC1	none
Cn1cc(CN2CCCC(C(=O)Nc3ccc(-c4cccc(F)c4)cc3)C2)cn1 (stereo not drawn)	none
C/C(=N/N1CCN(c2ccccc2)CC1)c1cccc([N+](=O)[O-])c1	none
CN1CCC/C1=C/C=C1\SC(=S)NC1=O	RTF Ca sens act 471, CRFBP-R2 agonist 149
Cc1occc1C(=O)NNC(=O)COc1ccc(Br)cc1Br	none
O=C(Nc1ccn(Cc2ccc(Cl)cc2)n1)c1ccccc1	ANO1 block 25
O=C(COC(=O)c1ccc(O)cc1O)Nc1ccc2c(c1)OCCO2	ANO1 activ -28 (no result: ANO1 block)
Cc1occc1C(=O)NNC(=S)NC(=O)COc1ccc(Cl)cc1Cl	ANO1 activ -5, CRFBP-R2 agonist 230, ANO1 block 100
CCOC(=O)N1CCN(C(=O)c2ccc(Cn3c(=S)[nH]c4ccc(Br)cc4c3=O)cc2)CC1	ANO1 block 100
CC(C)(C)c1nc(CN2CCCCC2)cc(CN2CCCCC2)c1O	CRFBP-R2 block 81
Cc1ccc(/C=N/NC(=O)c2nnn(-c3nonc3N)c2CSc2ccc(Cl)cc2)o1	none
O=S(=O)(Nc1ncnc2sc3c(c12)CCC3)c1cc(F)ccc1F	none
COc1cc(/C=C2\SC(=S)N(Nc3ncc(C(F)(F)F)cc3Cl)C2=O)ccc1O	CRFBP-R2 agonist 115
Cc1cc(C)nc(/N=C(\N)Nc2ccc(OCc3ccccc3)cc2)n1	ANO1 activ -7.8, CRFBP-R2 agonist 124, ANO1 block 100
Cc1[nH]n(-c2ncc(-c3ccc(Cl)cc3)s2)c(=O)c1C(c1ccc(Cl)cc1)C(C#N)C#N (stereo not drawn)	ANO1 block 100
CCOC(=O)C1CCN(C(=O)c2n[nH]c(=O)c3ccccc23)CC1	CRFBP-R2 block 92
COC(=O)c1ccsc1NS(=O)(=O)c1ccccc1	none
O=[N+]([O-])c1cccnc1Sc1ccc(Cl)cc1	CRFBP-R2 block 61
O=C(Cc1ccc(NC(=O)C2CCN(C(=O)C3CCC3)CC2)cc1)Nc1cccc(C(=O)N2CCCC2)c1	none (no result: ANO1 activ, ANO1 block)
O=C(NCCC(=O)N1CCc2ccccc21)c1ccccc1Cl	none
COc1ccc(Br)cc1CNC(=O)CCNC(=O)Cn1ccc2ccccc2c1=O	none
COc1ccc(OC)c(/C=C2\SC(=S)N(Cc3cccnc3)C2=O)c1	CRFBP-R2 agonist 136
O=C(CCN1C(=O)/C(=C\c2cccc(Br)c2)SC1=S)N1CCOCC1	CRFBP-R2 block 64
C[C@H](CO)N1C[C@H](C)[C@@H](CN(C)Cc2ccccc2)Oc2c(NC(=O)C3CC3)cccc2C1=O	none (no result: ANO1 block)

Source: PubChem (several laboratories)
